Inhibition data for 97 compounds are collected here from PubChem BioAssay AID1619 (SRMLSC, 2009).

SMILES strings stand for the structures. The campaign covered roughly 220,000 compounds. About 830 (0.38%) were called active.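 How the source made its calls: active means compound inhibiting the enzyme by more than half at any dose during confirmatory dose-response retesting; inconclusive means strong single-dose inhibitors picked by rank but not retested; inactive means the rest.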 These entries were drawn from the full list. Entries with a potency or affinity are not part of this list.

The target of the assay is Leucine aminopeptidase (Plasmodium falciparum (isolate 3D7)) (UniProt Q8IL11). As to the kind of experiment: P. falciparum M17LAP inhibitors, primary screen, biochemical, fluorogenic H-Leu-NHMec substrate, 1536-well (AID 1619).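 Further: plate controls were full reaction with DMSO carrier for no effect and no enzyme background for full effect.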 To be noted: recombinant M17LAP, H-Leu-NHMec fluorogenic kinetic assay; at 30 µM; active compounds read high.
Sequence of Leucine aminopeptidase (Plasmodium falciparum (isolate 3D7)) (Q8IL11 whole entry, looked up): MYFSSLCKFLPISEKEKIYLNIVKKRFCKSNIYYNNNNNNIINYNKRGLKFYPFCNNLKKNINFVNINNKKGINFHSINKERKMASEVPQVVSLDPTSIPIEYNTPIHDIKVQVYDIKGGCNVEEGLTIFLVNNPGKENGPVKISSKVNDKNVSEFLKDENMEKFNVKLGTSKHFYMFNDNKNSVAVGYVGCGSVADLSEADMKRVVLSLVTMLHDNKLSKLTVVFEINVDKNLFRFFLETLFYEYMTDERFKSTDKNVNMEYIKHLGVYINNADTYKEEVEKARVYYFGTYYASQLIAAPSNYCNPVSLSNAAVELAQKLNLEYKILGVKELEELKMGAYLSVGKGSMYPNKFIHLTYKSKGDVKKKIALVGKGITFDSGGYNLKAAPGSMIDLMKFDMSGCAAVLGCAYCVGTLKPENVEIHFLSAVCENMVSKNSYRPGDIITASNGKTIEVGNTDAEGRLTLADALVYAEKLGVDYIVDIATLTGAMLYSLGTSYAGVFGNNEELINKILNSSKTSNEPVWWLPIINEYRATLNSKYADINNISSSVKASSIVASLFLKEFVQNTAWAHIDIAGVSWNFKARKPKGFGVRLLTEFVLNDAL
For the compound `CC(=O)c1c(O)cc(=O)n(-c2ccccc2)c1-c1ccc(C)cc1`, the inhibition was 0.53% (inactive). The figure for `CC(=O)c1c(O)cc(=O)n(-c2ccccc2)c1-c1ccc(Cl)cc1` is -10.1% (inactive). Next, `Cc1cccc(Nc2nnc(SCC(=O)c3ccc(Br)s3)s2)c1C`: 23% (inactive); `CN(C(=O)CSc1nnc(-c2ccc(Cl)cc2)n1CC1CCCO1)C1CCS(=O)(=O)C1` (configuration not stated): -0.82% (inactive); `COc1ccc(CNc2ncccn2)cc1OC`: -2.62% (inactive). With `Cc1cc(C)n2nc(SCc3ccccc3)nc2n1`, the inhibition was -5.69% (inactive). Turning to `Nc1nc2nc(-c3ccc(OCc4ccccc4)cc3)cc(C(F)(F)F)n2n1`, the inhibition is -1.91% (inactive). The figure for `Cc1nc2nc(COc3ccccc3)nn2c(C)c1Cl` is -4.07% (inactive).

`CSc1nc2nc(-c3ccccc3)cc(C(F)(F)F)n2n1`: the inhibition is -8.74% (inactive). The figure for `CSc1nc2nc(C)cc(-c3ccccc3)n2n1` is -6.85% (inactive). `COc1ccc(CNc2nc3nc(C)cc(C)n3n2)cc1OC`: the inhibition is 4.62% (inactive). Take `COc1cc(C)nc2nc(SCc3ccccc3)nn12`: the inhibition was -4.54% (inactive).

For the compound `COC(=O)c1c(NC(=O)Cn2cnc([N+](=O)[O-])n2)sc2c1CCC(C)C2` (configuration not stated), the inhibition is 1.07% (inactive). Consider `O=C(NC1CCN(Cc2ccccc2)CC1)C1CCN(c2nnc(-n3cccc3)s2)CC1`, for which the inhibition was -1.52% (inactive). Next, `Nc1cc(C(F)(F)F)ccc1Nc1ccccc1`: -4.7% (inactive); `CCCCOC(=O)Nc1ccccc1C(=O)N1CCCC1`: 10.4% (inactive).

Take `CCOC(=O)C(C(=O)NCC1CCCO1)C1CCCCC1` (configuration not stated): the inhibition was 5.23% (inactive). Consider `CCOC(=O)C1(O)CSc2nc3sc(C(=O)O)c(C)c3c(=O)n21` (configuration not stated), for which the inhibition was -2.76% (inactive). `COc1ccc(-c2noc(CN(C)Cc3ccc(C)o3)n2)cc1`: the inhibition was 1.39% (inactive). Next, `COc1cc([N+](=O)[O-])ccc1NC(=O)CN1CCN(C(=O)c2ccco2)CC1`: 17.7% (inactive). Next, `COc1cc2c(C(=O)N3CCN(c4cccc(Cl)c4)CC3)cn(CC(C)C)c(=O)c2cc1OC`: -4.76% (inactive). On to `CC1(C)Cc2c(c(N3CCOCC3)nc3sc4c(N5CCOCC5)nnnc4c23)CS1`, for which the inhibition is -1.05% (inactive).

In the case of `CCc1ccc(NC2=NCC(=O)N2c2ccc3c(c2)OCCO3)cc1`, the inhibition is -5.16% (inactive). The figure for `CCOC(=O)C1(CC2CC2)CCN(Cc2cn[nH]c2-c2cccc(F)c2)CC1` is -3.31% (inactive); for `Cc1ccc(NC(=O)c2ccccc2OCC(=O)c2ccccc2)cc1` it is 3.34% (inactive); for `O=C(Cc1cccs1)N/N=C/C(Cl)=C/c1ccccc1` it is -2.46% (inactive). Next, `CC(/C=N/NC(=O)Cc1cccs1)=C\c1ccccc1`: -13.2% (inactive). Next, `O=C(Cc1cc(=O)[nH][nH]1)N/N=C/c1c(Cl)cccc1Cl`: 47.6% (inactive); `O=C(Cc1ccc(Cl)cc1)N/N=C/c1c(Cl)cccc1Cl`: -10.8% (inactive); `O=C(Cc1cc(=O)[nH][nH]1)N/N=C/C(Cl)=C/c1ccccc1`: 52.8% (inactive).

For `CC(/C=N/NC(=O)Cc1cccn1C)=C\c1ccccc1`, the inhibition is 32.7% (inactive). Next, `O=C(CCCN1C(=O)c2cccc3cccc(c23)C1=O)NCCN1CCOCC1`: 4.16% (inactive). The figure for `O=C(CCc1nnc(CCCCc2ccccc2)o1)NCc1cccc(F)c1` is -1.09% (inactive); for `CCC(C)Oc1cc(-c2ccnc(Nc3cccc(Cl)c3)n2)ccn1` (configuration not stated) it is 0.9% (inactive); for `CC(=O)Nc1ccc(S(=O)(=O)NCc2csc(-c3cccnc3)n2)cc1` it is 5.75% (inactive). As for `Cc1ccc(-c2cc(C(=O)Nc3ccc(S(=O)(=O)Nc4nc(C)cc(C)n4)cc3)c3ccccc3n2)cc1`, the inhibition was -0.85% (inactive). Next, `Cc1ccc(-c2cc(C(=O)Nc3ccc(S(=O)(=O)Nc4ncccn4)cc3)c3ccccc3n2)cc1`: 39.1% (inactive). The figure for `CC(=O)NS(=O)(=O)c1ccc(NC(=O)c2cc(-c3ccc(C)c(C)c3)nc3ccccc23)cc1` is -0.01% (inactive); for `CC(=O)NS(=O)(=O)c1ccc(NC(=O)c2cc(-c3cccs3)nc3ccccc23)cc1` it is 16.1% (inactive). The figure for `COc1ccc2c(c1)nc(SCC(=O)c1ccc(Br)s1)n2C` is 43.5% (inactive). Regarding `CCOC(=O)CCP(=O)(O)C(O)c1ccccc1` (configuration not stated), the inhibition was 11.7% (inactive). The figure for `COc1ccc(C(O)P(=O)(O)CCc2ccccc2)cc1` (configuration not stated) is 21.7% (inactive); for `O=C1OC(c2ccccc2)=C/C1=C\N1CCOCC1` it is 8.13% (inactive). The figure for `CC(C)[C@H](NC(=O)c1ccccc1)C(=O)OCC(=O)N1CCc2ccccc2C1` is 10.5% (inactive). The figure for `COc1ccc(NC(=O)c2ccc(-n3cccn3)c([N+](=O)[O-])c2)cc1` is 1.4% (inactive); for `O=C(CCCOc1ccc(Cl)cc1Cl)n1nnc2ccccc21` it is 69.2% (inactive). Turning to `O=C(CCCOc1ccccc1)n1nnc2ccccc21`, the inhibition was -0.57% (inactive).

On to `CN1CCN(C(=O)/C=C/c2ccc3c(c2)OCO3)CC1`, for which the inhibition was 6.85% (inactive). The figure for `COc1ccc(-n2c(=O)c3c4c(sc3n(CC(=O)NC3CCCC3)c2=O)CCCC4)c(OC)c1` is 0% (inactive); for `COc1cc(NC(=O)Cc2cccs2)c(C(=O)O)cc1OC` it is 4.5% (inactive); for `Cc1c(Cl)cccc1NC(CC(=O)c1ccccc1)C(=O)O` (configuration not stated) it is 49.4% (inactive). Next, `O=C(CC(Nc1ccccc1Cl)C(=O)O)c1ccccc1` (configuration not stated): 19.8% (inactive). Next, `O=C(CCCN1C(=O)c2ccccc2C1=O)Nc1nncs1`: 0.65% (inactive). As to `Oc1ccc(-c2nc(-c3ccc(O)c(O)c3)cs2)cc1`, the inhibition is 25.6% (inactive). The figure for `COc1cc(-c2csc(C)n2)ccc1O` is -9.57% (inactive); for `Cc1cc(Cl)cc(Cl)c1OCCCCN(C)C` it is 1.1% (inactive).

As for `COc1ccc(/C=C/C(=O)Nc2cc(=O)n(C)c(=O)n2C)cc1`, the inhibition is 50.5% (inactive). The figure for `Cn1c(NC(=O)/C=C/c2ccccc2)cc(=O)n(C)c1=O` is 9.82% (inactive); for `CCCCC(CC)CNC(=O)/C=C/c1ccc(F)cc1` (configuration not stated) it is 9.03% (inactive). Next, `COc1ccc(S(=O)(=O)Nc2ccc3c(c2)OCCO3)cc1Cl`: -0.34% (inactive); `O=C1CC(CSc2ccc(Cl)cc2)=NN1`: 7.98% (inactive); `Cc1cc(SCC2=NNC(=O)C2)c(Cl)cc1Cl`: 3.5% (inactive). Next, `O=C(O)COc1ccc(Cl)cc1CO`: 20% (inactive); `CCOC(=O)C1=C(C)N(C)C(C)=C(C(=O)OCC)C1c1ccc(C(=O)OC)cc1`: 3.78% (inactive); `CC(C)NC(=O)NC(=O)COc1c(F)c(F)cc(F)c1F`: -8.9% (inactive).

`CCNC(=S)Nc1ccc2cn[nH]c2c1`: the inhibition was 14.6% (inactive). For `CCc1ccc(NC(=S)Nc2ccc3cn[nH]c3c2)cc1`, the inhibition is 11.2% (inactive). The figure for `CC(c1ccon1)N(C)Cc1cn(C)nc1-c1cccc(Cl)c1` (configuration not stated) is -1.33% (inactive); for `CN(C)c1ccc(/C=C2\CCC/C(=C\c3ccccc3)C2=O)cc1` it is 5.08% (inactive); for `O=C1/C(=C/c2ccncc2)CCC/C1=C\c1ccncc1` it is -3.28% (inactive).

Consider `COc1ccc(CC(=O)Nc2cc(S(=O)(=O)N3CCOCC3)ccc2N2CCOCC2)cc1`, for which the inhibition was 2.63% (inactive).

As to `CC(=O)Nc1ccc(CC(=O)O)cc1`, the inhibition was -5.89% (inactive). Next, `O=C(Nc1ccccc1)Nc1cccc(Cl)c1`: 15.7% (inactive).

For `COc1ccc(NC(=O)Nc2ccc(CC(=O)O)cc2)cc1`, the inhibition is 2.73% (inactive).

Turning to `COC(=O)c1cccc(NC(=O)Nc2ccc(Cl)cc2)c1`, the inhibition is 2.56% (inactive).

In the case of `O=C(Nc1cccc(Cl)c1)Nc1cccc(C(=O)O)c1`, the inhibition is -7.66% (inactive).

On to `O=C(Nc1cccc(Cl)c1)Nc1cccc(Cl)c1`, for which the inhibition is 1.69% (inactive).

Regarding `O=C(Nc1ccc(OC(F)(F)F)cc1)Nc1cccc([N+](=O)[O-])c1`, the inhibition is 2.58% (inactive).

With `O=C(Nc1cccc([N+](=O)[O-])c1)Nc1cccc([N+](=O)[O-])c1`, the inhibition is -0.88% (inactive).

In the case of `O=C(COc1ccc(S(=O)(=O)N2CCCCC2)cc1)NC1CCCCC1`, the inhibition is 0.02% (inactive). The figure for `O=C(NC(Cc1ccccc1)C(=O)O)/C(=C\c1ccccc1F)NC(=O)c1ccccc1` (configuration not stated) is 32.3% (inactive). The figure for `O=C(NCc1ccco1)c1ccc(F)c(S(=O)(=O)N2CCCCC2)c1` is 8.34% (inactive); for `C#CCOc1nc(OCC#C)nc(OCC#C)n1` it is -14.6% (inactive); for `CC(C)(C)[C@@H]1C=C(C(=O)N2CCOCC2)O[C@H](OCc2ccc(CO)cc2)C1` it is 0.65% (inactive). The figure for `COc1ccccc1CNC(=O)COC(=O)Cc1c(F)cccc1Cl` is -4.41% (inactive); for `CC(C)C(=O)Nc1ccc(NC(=S)NC(=O)c2cc3ccccc3o2)cc1` it is -4.08% (inactive); for `COc1ccc(OC)c(NC(=S)N(CCc2c(C)[nH]c3ccc(C)cc23)Cc2cccs2)c1` it is 3.79% (inactive). As to `Cc1csc(NC(=O)c2cc(=O)[nH]c3ccc(S(=O)(=O)N4CCOCC4)cc23)n1`, the inhibition was -22.8% (inactive). The figure for `COc1ccc(/C=N/NC(=O)CSCC(=O)Nc2ccccc2)cc1` is -7.59% (inactive). The figure for `O=C(CSc1nc2ccccc2o1)N/N=C/c1ccccc1` is 17.4% (inactive); for `COc1ccc(/C=N/NC(=O)CC(=O)N/N=C/c2ccc(OC)cc2)cc1` it is 14.7% (inactive); for `CSc1nc(C)cc(SCC(=O)N/N=C/c2ccccc2)n1` it is -5.92% (inactive). Next, `Cc1cc(C(=O)Nc2ccccc2N2CCOCC2)ccc1[N+](=O)[O-]`: 8.21% (inactive); `O=C(c1ccc(CN2CCOCC2)cc1)N1CCN(c2ccccc2)CC1`: 3.18% (inactive). For the compound `Cc1ccc(C)c(NC(=O)c2ccc(S(=O)(=O)C(F)F)cc2)c1`, the inhibition is -0.05% (inactive).

`COc1ccccc1N1CCN(C(=O)c2cc(C(C)(C)C)oc2C)CC1`: the inhibition was 13.9% (inactive). In the case of `O=C1OCCC1Sc1nc2ccccc2c(=O)n1-c1ccc(F)cc1` (configuration not stated), the inhibition is -2.24% (inactive).
